Consider 3 compounds from the supplement of paper PMC9446081.

SMILES strings stand for the structures. ± gives the standard deviation of the averaged measurements.

Common to all, as to assay: relative enzymatic activity vs untreated control (fraction); higher = less inhibition
Holding throughout (settings): 100 µM; incubation time: 2 h at 37 C

One experiment relates to DNA gyrase. The method, then: (§1)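 In vitro enzymatic inhibition assays (ProFoldin kits) for 12 purified essential E. coli enzymes or complexes, each treated with 218 active antibacterial compounds at 100 µM for 2 h at 37°C. Read-outs were fluorescence or absorbance (phosphate detection, dye binding), converted to activity via standard curves and expressed relative to untreated DMSO controls.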

A further experiment addresses DNA helicase (UniProt P0ACB1). The method, then: as §1
In another experiment the target is DNA polymerase (UniProt P10443). The method, then:
as §1

The target of the next experiment is DNA primase (UniProt P0ABS7). The protocol:
as §1

The target of another experiment is GlmU (UniProt A7ZTU1). The method, then: as §1
Sequence of GlmU (A7ZTU1 whole entry, looked up): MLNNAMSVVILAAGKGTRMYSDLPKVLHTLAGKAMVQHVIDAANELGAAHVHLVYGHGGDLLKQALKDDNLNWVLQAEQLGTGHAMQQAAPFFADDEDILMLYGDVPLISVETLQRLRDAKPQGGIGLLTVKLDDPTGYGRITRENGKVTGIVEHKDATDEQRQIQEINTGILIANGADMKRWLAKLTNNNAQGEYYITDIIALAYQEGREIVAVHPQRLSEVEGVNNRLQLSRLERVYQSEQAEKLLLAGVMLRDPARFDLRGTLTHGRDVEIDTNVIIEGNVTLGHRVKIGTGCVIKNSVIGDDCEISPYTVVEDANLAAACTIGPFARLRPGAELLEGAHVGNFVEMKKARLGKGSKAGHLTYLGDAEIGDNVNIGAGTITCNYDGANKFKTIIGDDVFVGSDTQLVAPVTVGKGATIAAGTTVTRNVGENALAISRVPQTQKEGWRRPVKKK
A further experiment concerns the target Guanlyate kinase (UniProt Q0TBG1). The method, then: as §1
Another experiment concerns the target MurA (UniProt Q3YX52). The method, then:
as §1

Another experiment has as its target T1, MurD (UniProt P14900).
T1 sequence (whole entry): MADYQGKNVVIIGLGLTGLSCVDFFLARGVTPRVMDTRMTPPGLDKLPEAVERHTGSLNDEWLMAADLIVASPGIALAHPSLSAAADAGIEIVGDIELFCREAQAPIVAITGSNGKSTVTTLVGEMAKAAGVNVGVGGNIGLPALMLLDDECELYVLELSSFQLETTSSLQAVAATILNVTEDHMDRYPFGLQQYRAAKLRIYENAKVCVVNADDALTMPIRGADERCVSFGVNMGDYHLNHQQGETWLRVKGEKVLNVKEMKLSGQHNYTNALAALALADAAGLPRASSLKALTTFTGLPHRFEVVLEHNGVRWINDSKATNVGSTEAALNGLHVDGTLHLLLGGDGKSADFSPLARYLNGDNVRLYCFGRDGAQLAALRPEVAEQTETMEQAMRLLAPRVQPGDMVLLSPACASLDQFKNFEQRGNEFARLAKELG
The method, then:
as §1

Another experiment has as its target T2, MurF (UniProt P11880).
T2 sequence (whole entry): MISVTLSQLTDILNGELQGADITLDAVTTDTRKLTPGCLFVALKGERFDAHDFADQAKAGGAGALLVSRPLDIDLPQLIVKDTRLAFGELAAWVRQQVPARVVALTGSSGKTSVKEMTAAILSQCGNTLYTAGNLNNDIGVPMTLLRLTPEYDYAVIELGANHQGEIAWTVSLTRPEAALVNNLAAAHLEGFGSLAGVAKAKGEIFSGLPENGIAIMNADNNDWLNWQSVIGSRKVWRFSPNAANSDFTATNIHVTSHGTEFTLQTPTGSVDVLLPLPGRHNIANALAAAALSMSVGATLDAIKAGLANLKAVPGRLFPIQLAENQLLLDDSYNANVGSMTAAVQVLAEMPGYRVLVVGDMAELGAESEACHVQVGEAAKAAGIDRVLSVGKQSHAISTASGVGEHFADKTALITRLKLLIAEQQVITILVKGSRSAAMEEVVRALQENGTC
The method, then:
as §1

In a further experiment the test system is RNA polymerase. The method, then: as §1
The target in the next experiment is DNA ligase (UniProt B1XA82). The method, then: as §1
Sequence of DNA ligase (B1XA82 whole entry): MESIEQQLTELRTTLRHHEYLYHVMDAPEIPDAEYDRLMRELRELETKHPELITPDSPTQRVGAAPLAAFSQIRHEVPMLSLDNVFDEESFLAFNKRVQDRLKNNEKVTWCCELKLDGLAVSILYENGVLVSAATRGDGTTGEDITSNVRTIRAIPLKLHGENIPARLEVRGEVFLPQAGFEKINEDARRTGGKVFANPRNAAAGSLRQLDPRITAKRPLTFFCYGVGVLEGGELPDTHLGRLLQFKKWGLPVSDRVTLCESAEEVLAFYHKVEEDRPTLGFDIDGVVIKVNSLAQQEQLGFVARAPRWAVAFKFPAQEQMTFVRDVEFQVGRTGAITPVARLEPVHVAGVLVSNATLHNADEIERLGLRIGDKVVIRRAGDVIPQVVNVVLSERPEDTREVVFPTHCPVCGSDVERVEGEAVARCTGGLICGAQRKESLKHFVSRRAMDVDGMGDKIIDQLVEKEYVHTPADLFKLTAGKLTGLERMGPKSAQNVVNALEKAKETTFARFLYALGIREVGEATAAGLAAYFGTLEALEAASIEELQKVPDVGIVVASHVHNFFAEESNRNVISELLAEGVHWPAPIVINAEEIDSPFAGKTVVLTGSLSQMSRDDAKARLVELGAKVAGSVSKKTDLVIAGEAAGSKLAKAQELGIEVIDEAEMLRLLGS

Sequence of DNA helicase (P0ACB1 whole entry): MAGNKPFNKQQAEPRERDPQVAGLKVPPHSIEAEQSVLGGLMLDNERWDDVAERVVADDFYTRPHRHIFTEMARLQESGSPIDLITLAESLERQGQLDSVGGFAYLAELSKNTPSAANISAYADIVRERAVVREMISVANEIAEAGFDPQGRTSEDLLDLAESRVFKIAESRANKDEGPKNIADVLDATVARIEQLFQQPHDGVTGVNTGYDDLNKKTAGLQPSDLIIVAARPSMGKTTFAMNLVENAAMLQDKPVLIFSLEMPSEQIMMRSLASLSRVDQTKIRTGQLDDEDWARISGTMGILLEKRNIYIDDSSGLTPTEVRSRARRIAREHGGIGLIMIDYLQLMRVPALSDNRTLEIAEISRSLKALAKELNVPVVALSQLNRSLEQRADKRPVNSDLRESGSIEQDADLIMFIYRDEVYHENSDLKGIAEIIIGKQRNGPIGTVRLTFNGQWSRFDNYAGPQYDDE
Sequence of MurA (Q3YX52 whole entry): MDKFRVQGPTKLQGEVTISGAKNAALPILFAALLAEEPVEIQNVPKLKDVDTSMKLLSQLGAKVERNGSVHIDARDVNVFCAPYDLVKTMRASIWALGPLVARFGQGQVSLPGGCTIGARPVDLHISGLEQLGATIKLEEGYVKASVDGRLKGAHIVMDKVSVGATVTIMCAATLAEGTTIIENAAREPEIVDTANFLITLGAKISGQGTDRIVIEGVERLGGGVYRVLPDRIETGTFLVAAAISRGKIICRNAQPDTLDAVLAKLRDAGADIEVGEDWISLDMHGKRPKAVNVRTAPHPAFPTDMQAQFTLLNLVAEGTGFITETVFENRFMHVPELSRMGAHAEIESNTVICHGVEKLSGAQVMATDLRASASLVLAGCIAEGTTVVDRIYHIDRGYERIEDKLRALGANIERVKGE
Sequence of Guanlyate kinase (Q0TBG1 whole entry): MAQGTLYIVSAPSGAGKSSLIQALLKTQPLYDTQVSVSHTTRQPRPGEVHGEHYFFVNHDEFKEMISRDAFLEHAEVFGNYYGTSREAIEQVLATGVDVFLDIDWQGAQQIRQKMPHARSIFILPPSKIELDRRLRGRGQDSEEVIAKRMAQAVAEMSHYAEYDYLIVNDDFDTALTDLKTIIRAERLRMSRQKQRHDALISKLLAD
Sequence of DNA primase (P0ABS7 whole entry): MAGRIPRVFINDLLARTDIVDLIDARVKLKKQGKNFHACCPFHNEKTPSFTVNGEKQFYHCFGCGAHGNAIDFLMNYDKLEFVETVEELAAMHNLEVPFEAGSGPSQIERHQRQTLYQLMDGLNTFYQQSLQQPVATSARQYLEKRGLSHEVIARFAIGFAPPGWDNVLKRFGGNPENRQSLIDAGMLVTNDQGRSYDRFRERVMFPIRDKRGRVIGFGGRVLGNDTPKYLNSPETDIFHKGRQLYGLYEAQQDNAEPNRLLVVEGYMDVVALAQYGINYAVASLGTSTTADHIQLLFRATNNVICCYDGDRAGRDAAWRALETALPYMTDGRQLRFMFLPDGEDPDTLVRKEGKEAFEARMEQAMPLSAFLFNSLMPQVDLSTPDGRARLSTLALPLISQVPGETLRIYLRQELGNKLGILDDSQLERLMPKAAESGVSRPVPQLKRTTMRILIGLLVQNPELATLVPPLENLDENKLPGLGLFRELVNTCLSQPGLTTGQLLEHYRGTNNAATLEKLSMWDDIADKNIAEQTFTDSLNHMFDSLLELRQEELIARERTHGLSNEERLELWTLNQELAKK
Sequence of DNA polymerase (P10443 whole entry): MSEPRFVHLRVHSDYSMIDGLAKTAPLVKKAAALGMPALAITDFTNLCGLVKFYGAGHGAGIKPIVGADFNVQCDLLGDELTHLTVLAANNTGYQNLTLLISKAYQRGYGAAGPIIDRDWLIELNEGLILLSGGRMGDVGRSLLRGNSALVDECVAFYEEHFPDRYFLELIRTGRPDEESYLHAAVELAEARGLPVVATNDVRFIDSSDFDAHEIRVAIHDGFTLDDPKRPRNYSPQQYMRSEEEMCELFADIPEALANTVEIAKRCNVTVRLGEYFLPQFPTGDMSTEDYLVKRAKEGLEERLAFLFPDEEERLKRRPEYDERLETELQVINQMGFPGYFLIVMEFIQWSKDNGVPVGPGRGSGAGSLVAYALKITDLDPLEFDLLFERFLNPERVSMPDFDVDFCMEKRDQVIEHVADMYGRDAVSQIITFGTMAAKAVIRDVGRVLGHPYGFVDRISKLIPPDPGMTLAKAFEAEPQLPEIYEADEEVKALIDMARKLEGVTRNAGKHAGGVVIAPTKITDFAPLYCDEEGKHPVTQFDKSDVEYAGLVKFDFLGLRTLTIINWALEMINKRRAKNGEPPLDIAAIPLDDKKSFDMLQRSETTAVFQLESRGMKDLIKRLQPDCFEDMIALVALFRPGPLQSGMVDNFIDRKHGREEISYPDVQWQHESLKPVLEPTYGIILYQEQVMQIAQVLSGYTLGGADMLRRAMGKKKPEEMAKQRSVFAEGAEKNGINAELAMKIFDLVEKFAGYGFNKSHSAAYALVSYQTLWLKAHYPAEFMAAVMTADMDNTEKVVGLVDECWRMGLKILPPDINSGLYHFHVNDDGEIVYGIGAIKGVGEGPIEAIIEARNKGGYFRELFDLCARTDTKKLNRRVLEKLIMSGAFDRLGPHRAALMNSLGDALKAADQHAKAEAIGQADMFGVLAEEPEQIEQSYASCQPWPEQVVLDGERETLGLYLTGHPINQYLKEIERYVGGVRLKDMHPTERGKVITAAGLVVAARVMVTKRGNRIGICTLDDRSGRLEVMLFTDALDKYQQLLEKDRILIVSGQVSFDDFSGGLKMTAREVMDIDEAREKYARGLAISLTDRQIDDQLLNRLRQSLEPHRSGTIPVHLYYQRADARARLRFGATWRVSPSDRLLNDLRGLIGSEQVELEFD

Regarding `O=C(O)c1cn(C2CC2)c2cc(N3CCNCC3)c(F)cc2c1=O`, the relative enzymatic activity with DNA gyrase amounted to 0.0423 ± 0.06; with DNA helicase it was 0.645 ± 0.22; in the experiment with DNA polymerase it was 0.688 ± 0.4; with DNA primase it was 0.687 ± 0.18; with GlmU it was 1.09 ± 0.16; with Guanlyate kinase, 0.932 ± 0.065. Further, the relative enzymatic activity was 0.705 ± 0.28 with MurA, 0.576 ± 0.41 in the experiment with MurD, 0.991 ± 0.21 with MurF and 0.771 ± 0.006 in the experiment on RNA polymerase.
As to `CC1CCc2cc(F)cc3c(=O)c(C(=O)O)cn1c23` (configuration not stated), the relative enzymatic activity in the experiment with DNA gyrase is 0.0609 ± 0.086; with DNA helicase, 0.593 ± 0.15; with DNA ligase, 0.937 ± 0.35; in the experiment with DNA polymerase it was 1.41 ± 0.53; with DNA primase, 0.655 ± 0.13; with GlmU, 0.9984 ± 0.0089. The relative enzymatic activity in the experiment with Guanlyate kinase worked out at 1.03 ± 0.1; with MurA it was 0.715 ± 0.16; with MurD, 0.568 ± 0.39; with MurF, 0.97 ± 0.2; in the experiment on RNA polymerase it was 1.04 ± 0.22.
Consider `Cc1nnc(SCC2=C(C(=O)O)N3C(=O)[C@@H](NC(=O)Cn4cnnn4)[C@H]3SC2)s1`, for which the relative enzymatic activity in the experiment with DNA gyrase amounted to 0.719 ± 0.43; with DNA helicase it was 0.348 ± 0.37; with DNA ligase, 0.987 ± 0.14; with DNA polymerase, 1.17 ± 0.26; with DNA primase, 0.792 ± 0.035; with GlmU, 0.995 ± 0.059. Also, the relative enzymatic activity with Guanlyate kinase stood at 0.9645 ± 0.0053; with MurA, 0.137 ± 0.029; with MurD, 0.604 ± 0.41; in the experiment with MurF, 0.96 ± 0.22; in the experiment with RNA polymerase, 0.862 ± 0.057.
